# Screening results deposited in PubChem by several laboratories.
# Compounds with a hit are over-represented: about 2.1% of the library has one in this group of screens.
# ABCB6 inh MLPCN: human ABCB6 transporter inhibition. Q9NP58. K562-ABCB6 porphyrin accumulation, flow cytometry, 1 h; stronger effect = lower value. fluorescence ratio to DMSO, % at 10 µM. 0.19% of 360,000 active;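 active means fluorescence ratio to DMSO below 75%, the collection mean minus 3 SD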;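 further: signal is porphyrin accumulated inside mitochondria; 100% equals median channel fluorescence of DMSO control wells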
# Target sequence (Q9NP58 whole entry, looked up): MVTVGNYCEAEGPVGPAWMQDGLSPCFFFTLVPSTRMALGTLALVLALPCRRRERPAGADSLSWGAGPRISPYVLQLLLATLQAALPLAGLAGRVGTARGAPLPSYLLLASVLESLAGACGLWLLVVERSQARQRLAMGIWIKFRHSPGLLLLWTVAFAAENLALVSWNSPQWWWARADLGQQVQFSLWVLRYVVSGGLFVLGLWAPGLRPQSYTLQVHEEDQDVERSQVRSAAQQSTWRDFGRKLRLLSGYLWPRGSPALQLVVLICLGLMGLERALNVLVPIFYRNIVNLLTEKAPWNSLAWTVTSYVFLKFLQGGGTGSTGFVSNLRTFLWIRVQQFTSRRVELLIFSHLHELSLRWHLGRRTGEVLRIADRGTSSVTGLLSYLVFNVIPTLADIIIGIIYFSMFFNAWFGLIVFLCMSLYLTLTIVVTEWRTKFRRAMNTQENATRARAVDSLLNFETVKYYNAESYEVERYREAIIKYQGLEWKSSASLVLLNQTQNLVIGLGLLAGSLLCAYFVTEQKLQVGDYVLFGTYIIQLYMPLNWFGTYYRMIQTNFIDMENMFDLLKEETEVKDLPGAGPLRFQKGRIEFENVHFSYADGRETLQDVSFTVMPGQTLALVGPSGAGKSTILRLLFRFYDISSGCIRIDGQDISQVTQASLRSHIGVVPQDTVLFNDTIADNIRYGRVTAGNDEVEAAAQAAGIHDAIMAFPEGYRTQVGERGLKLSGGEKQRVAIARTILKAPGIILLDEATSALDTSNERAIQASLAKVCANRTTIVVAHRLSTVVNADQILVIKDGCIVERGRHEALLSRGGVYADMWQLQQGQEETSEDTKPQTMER
# SMARCA2 activ: SMARCA2 function activation, primary screen. MG213 cells, MMTV-luciferase reporter, dexamethasone, overnight. activation, % at 9.1 µM. 1% of 370,000 active. AID 652017; in the data active means activation above about 7.8%;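 further: 0% = vehicle wells and 100% = reference activator wells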
# bovine MsrA act: activates bovine MsrA enzyme. purified bovine MsrA, absorbance read-out. activation, % at 10.6 µM. 0.3% of 360,000 active; in the data active means activation above about 7.5%;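 further: 0% = vehicle and 100% = reference activator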
# MsrA inh: bovine MsrA inhibition; purified bovine MsrA, absorbance read-out; inhibition, % at 15.5 µM; 0.75% of 360,000 active; AID 651718; in the data active means inhibition above about 4.5%;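 further: 0% = vehicle wells with enzyme and 100% = reference inhibitor wells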
# SMARCA2 act conf: SMARCA2 activation, confirmation screen; shares compounds with SMARCA2 activ; MG213 cells, MMTV-luciferase with dexamethasone, luminescence, overnight; MG213 cells expressing E1A, Rb sequestered; DMSO wells 0%, reference activator 100%; activation, % at 9.1 µM; 30% of 3,500 active; AID 652260;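 active means activation above its plate's cutoff, the mean activation of tested wells plus 3 SD, cut at about 7.9% in these data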
# GAL4-VP16 Luc: counter-screen for SMARCA2 activators: GAL4-VP16 luciferase reporter activation. shares compounds with SMARCA2 activ. HEK293 GAL4-VP16 pG5luc reporter, luciferase luminescence; scaled: DMSO wells 0%, SAHA wells 100%. activation, % at 9.1 µM. 41% of 3,500 active. AID 686939;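 active means activation above the solvent-only control well mean plus 3 SD, averaged across control plates, cut at about 5.2% in these data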
# Starred values were filed as active, the others as inactive; . = no result shown.
SMILES,ABCB6 inh MLPCN,SMARCA2 activ,bovine MsrA act,MsrA inh,SMARCA2 act conf,GAL4-VP16 Luc
O=C(NCCCNCCCNC(=O)c1ccccn1)c1ccccn1,91,12*,-1,0,-3,1
Nc1sc(-c2ccccc2)cc1C(=O)NCCc1c[nH]c2ccccc12,.,-5,.,1,.,.
Cc1cc(C)cc(OCC(=O)Nc2cccc(-c3nc4ncccc4o3)c2)c1,97,8.6*,-3,0,-1,1
C(=C\c1nc(-c2ccccc2)no1)/c1ccccc1,105,8.9*,-2,0,9.3*,9.1*
N#C/C(=C\c1ccc(N2CCOCC2)o1)C(=O)NCCc1ccccc1,99,0,-1,0,.,.
CC(/C=C1\SC(=S)N(NC(=O)c2ccc(O)cc2)C1=O)=C\c1ccccc1,103,9.0*,-4,0,1,1
CCCn1cnc2c(Sc3c([N+](=O)[O-])ncn3C)nc(N)nc21,101,-1,-1,5,.,.
O=C(O)Cn1cc(/C=c2/sc3nc4ccccc4n3c2=O)c2ccccc21,106,10*,0,0,3,8.8*
COC(=O)[C@]12C[C@H](CC(=O)N3CCCCC3)C(=O)N(Cc3ccco3)C1=C[C@H](C(C)C)O[C@@H]2C1CC1,.,5,.,.,.,.
O=C(CSc1nnc(-c2ccncc2)n1CC1CCCO1)Nc1cccc(O)c1 (stereo not drawn),99,8.3*,3,0,-1,0
CC(C)(C)OC(=O)N1CCCN(C(c2ccnc3ccccc23)c2nnnn2-c2ccc3c(c2)OCCO3)CC1 (stereo not drawn),96,-4,-10,0,.,.
COC(=O)[C@H]1C[C@@]2(N3CCCC3)c3ccccc3N[C@H]2N1S(C)(=O)=O,.,-5,.,.,.,.
COc1cc(C)ccc1OCc1cc(C(=O)N2CCN(C)C[C@@H]2c2ccccc2)no1,101,8.7*,0,0,4,2
C#CCN1CC(N2CCN(CCO)CC2)CS1(=O)=O (stereo not drawn),.,-1,.,.,.,.
O=C(C=Cc1cccc(Cl)c1)c1ccccc1,96,10*,-1,0,2,2
O=C(/C=C1\SC(=O)NC1=O)Nc1ccc(F)cc1,97,8.4*,-3,4,6,2
O=C(Oc1ccccc1/C=C\C(=O)c1cc2ccccc2o1)c1cccc(F)c1,94,3,-5,1,.,.
CCCCN1CCc2c(c3ccccc3n2Cc2ccccc2)C1,98,-1,1,2,.,.
COc1ccc(C(=O)Cc2nnc(C)s2)cc1,103,9.1*,1,0,6,12*
CC(=O)c1cccc(Nc2c([N+](=O)[O-])c(=O)oc3ccccc23)c1,100,-2,-2,2,.,.
COc1ccccc1OCc1ccc(C(=O)n2nc(C)c(Cl)c2C)o1,96,-3,-1,0,.,.
COC(=O)c1sc2nc(-c3ccco3)ccc2c1N,105,8.0*,-4,2,14*,6.5*
CS(=O)(=O)c1ccc(C(=O)OCc2nnc(-c3ccccc3)o2)cc1[N+](=O)[O-],89,12*,-9,0,-13,9.0*
Cc1cc(C)c(S(=O)(=O)N2CCOC23CCN(S(C)(=O)=O)CC3)c(C)c1,101,14*,-2,1,-3,1
CC(/C=C/c1ccc(OCc2ccccc2)cc1)=N\O,97,7,-5,1,.,.
SMILES,ABCB6 inh MLPCN,SMARCA2 activ,bovine MsrA act,MsrA inh,SMARCA2 act conf,GAL4-VP16 Luc
O=c1c2ccccc2nc2n1CCc1c-2[nH]c2ccccc12,97,16*,-4,1,8.4*,9.3*
COC(=O)[C@H]1C[C@@]2(n3ccc4ccccc43)c3ccccc3N[C@H]2N1,.,-4,.,.,.,.
O=[N+]([O-])c1ccc(N/N=C/C=C/c2ccco2)cc1,130,8.2*,-5,1,3,6.5*
Cc1[nH]n(-c2cccc(Cl)c2)c(=O)c1-c1ccccc1,89,-7,-3,1,.,.
Cc1[nH]c2ccccc2c1CC(=O)Nc1ccc(Nc2ccccc2)cc1,.,-1,.,1,.,.
S=C1c2ccccc2CN1c1ccccc1,97,10*,-2,0,4,3
Cc1ccc(-n2c(SCc3cccc(F)c3)nc3sc4c(c3c2=O)CCCC4)cc1,.,3,.,.,.,.
Nc1cccn2c(-c3ccc(Cl)cc3)cnc12,129,9.3*,-2,2,15*,20*
COc1ccc(CN(C)C(=O)C2CCCN(c3nc4ccccc4o3)C2)cc1 (stereo not drawn),.,4,.,.,.,.
COc1ccc(CCNCC(O)COc2cccc(C)c2)cc1OC (stereo not drawn),.,-2,.,.,.,.
O=C(O)c1cccc(Nc2c([N+](=O)[O-])c(=O)oc3ccccc23)c1,96,8.9*,-9,2,-3,1
COC(=O)C1=C(C)N(Cc2ccc(C(F)(F)F)cc2)C(=NCc2ccc(C(F)(F)F)cc2)NC1c1cccc(C(F)(F)F)c1 (stereo not drawn),.,2,.,-2,.,.
N=c1n(CC(=O)c2ccc(Br)s2)c2ccccc2n1Cc1ccccc1,95,8.2*,0,0,23*,2
CC(=O)c1cnc2cc(-c3ccc(C)cc3)nn2c1C,94,10*,-4,0,3,9.9*
N#CC(C(=O)C12CC3CC(CC(C3)C1)C2)c1nc2ccccc2[nH]1 (stereo not drawn),92,-3,-2,2,.,.
CCOC(=O)CC[C@H]1CC[C@]2(CCCN(C(=O)c3ccno3)C2)O1,.,-2,.,.,.,.
CC(C)c1ccc(NC(=O)COC(=O)C2CC3C=CC2C3)cc1 (stereo not drawn),95,8.2*,-5,0,3,2
CCOC(=O)[C@@]12CCCC=C1N(CCc1ccc(Cl)cc1)C(=O)[C@H]2CC(=O)N1CCCC1,.,-6,.,.,.,.
O=c1c2ccccc2nnn1CSc1ccccc1F,98,11*,-4,0,4,13*
Cc1ccccc1OCCSc1nnc(-c2ccncc2)n1C,105,1,5,1,.,.
C=CCn1c(=O)c(C(=O)Nc2ccccc2S(N)(=O)=O)c(O)c2ccccc21,97,11*,-4,1,16*,4
O=C(NCC[C@H]1CC[C@@H](NC(=O)C2CCOCC2)[C@@H](CO)O1)Nc1ccc(Cl)cc1,.,-5,.,1,.,.
Nc1nc(SCc2ccccc2)c2ncn(CCO)c2n1,100,-5,-9,0,.,.
O=C(c1ccco1)N1CCC(Oc2cccnc2)CC1,.,-1,.,.,.,.
O=c1[nH]sc2ccccc12,97,8.9*,13*,0,0,2
CCn1c(SCc2c(F)cccc2F)nc2sc3c(c2c1=O)CCCC3,.,-4,.,.,.,.
OC(c1ccccc1)c1nc(-c2ccc(F)c(Cl)c2)cs1 (stereo not drawn),94,2,-1,-1,.,.
NC(=O)[C@@H]1CCCN1C(=O)[C@@H](Cc1ccccc1)NC(=O)[C@H]1O[C@@H](n2ccc(N)nc2=O)[C@H](O)[C@@H]1O,.,-2,.,0,.,.
Cc1ccc2nc(/C(C#N)=C\c3ccc(N4CCOCC4)o3)[nH]c2c1,173,0,-4,2,.,.
